Among all 300,000 compounds or so, about 37,000 (12%) were called active. Cut-off read from the data, not from the text of the source: active = max response mostly above about 13% (no sharp cut-off); inactive = mostly below about 14%. What follows is part of a selection rich in actives, with near analogues and random picks from the rest.
Assay: Cycloheximide Counterscreen for Small Molecule Inhibitors of Shiga Toxin; note: read at 38.3 µM for the half of the compounds with a filed dose; 0% is about no effect
Conditions: cell reporter, cycloheximide protein synthesis inhibition counterscreen; stronger effect = higher value

Q: Which max response does the source give for `Cc1cc(NC(=O)CCN2CCN(Cc3ccccc3)CC2)ccc1Br` here?
A: Its max response is -0.903% (inactive).

Q: For `COc1cccc(C(=O)NNC(=O)c2ccccc2Br)c1`, which max response is on record?
A: Its max response is -3.22% (inactive).

Q: Which max response does the source give for `CCN(CC)CCNC(=O)c1sc2ncn(CC(=O)Nc3ccc(C)c(Cl)c3)c(=O)c2c1C` here?
A: The max response was -6.12% (inactive).

Q: For `COC(=O)C1C(=O)c2c([nH]c(C(=O)OCCSC)c2C)CC1C` (stereo not drawn), which max response is on record?
A: Its max response is 51.7% (active).

Q: With `O=C(O)CCCCCCCCc1cn(CN2C(=O)c3ccccc3C2=O)nn1` as the compound, how does the max response read?
A: The max response was 1.15% (inactive).

Q: For `CCN(CC)Cc1c(C(=O)N/N=C/c2cccc(OCc3ccc(F)cc3)c2)nnn1-c1nonc1N`, which max response is on record?
A: Its max response is 8.82% (inactive).

Q: Which max response does the source give for `Cc1cc(C)c([N+](=O)[O-])cc1-c1ccc(/C=N/NC(=O)c2nonc2N)o1` here?
A: The max response was 8.92% (inactive).

Q: With `CC(=O)c1ccc(OCCN2CCOCC2)cc1` as the compound, how does the max response read?
A: Its max response is 3.75% (inactive).

Q: Which max response does the source give for `C=CCN1C=C2C(=O)C(C)(OC(=O)CCc3ccccc3)C(=O)C=C2C=C1c1ccc(C#N)cc1` (stereo not drawn) here?
A: Its max response is -1.82% (inactive).

Q: For `CC(NC(=O)COc1cccnc1[N+](=O)[O-])c1ccc(Cl)cc1Cl` (stereo not drawn), which max response is on record?
A: Its max response is -5.73% (inactive).

Q: Which max response does the source give for `O=C(CSc1nnc(-c2c[nH]c3ccccc23)n1-c1ccc(F)cc1)NCc1ccco1` here?
A: The max response was 11.7% (active).

Q: With `CCc1ccc(NC(=O)N2CCN(c3ccccc3)CC2)cc1` as the compound, how does the max response read?
A: Its max response is 12% (inactive).

Q: For `O=C(Nc1ccccc1)Nc1ccccc1C(=O)NCc1ccco1`, which max response is on record?
A: The max response was 12.3% (active).

Q: For `CN(/C(=N/S(=O)(=O)c1cccs1)c1ccccc1)c1ccc(O)cc1`, which max response is on record?
A: Its max response is 11.5% (inactive).

Q: For `CCc1nc(Nc2ccc3nccnc3c2)c2oc3ccccc3c2n1`, which max response is on record?
A: The max response was 12.4% (active).

Q: Which max response does the source give for `Clc1ccc(-c2cc(C3CCNCC3)[nH]n2)c(Cl)c1` here?
A: The max response was 9.48% (inactive).

Q: For `Cc1cc(/C=C2/SC(=O)N(CC(=O)N3CCCC3)C2=O)c(C)n1C`, which max response is on record?
A: The max response was -2.09% (inactive).

Q: With `COc1cccc(NC(=O)CN(C)C(=O)/C=C/c2cc(OC)ccc2OC)c1` as the compound, how does the max response read?
A: Its max response is -0.59% (inactive).

Q: For `C/C(=N/Nc1ccc(Cl)cc1)c1cnnc(-c2ccccc2)n1`, which max response is on record?
A: The max response was -2.47% (inactive).

Q: With `COc1ccc(C)cc1NC(=S)N1CCOCC1` as the compound, how does the max response read?
A: Its max response is -2.32% (inactive).

Q: Which max response does the source give for `CCOCCCNC(=O)c1cc2c(=O)n3ccccc3nc2s1` here?
A: The max response was 30.4% (active).

Q: With `C/C(=N/NC(=S)Nc1ccccc1)c1ccc2c(c1)OCO2` as the compound, how does the max response read?
A: Its max response is 33.6% (active).

Q: Which max response does the source give for `O=C(O)CCc1cccnc1` here?
A: The max response was 2.51% (inactive).

Q: With `COc1cc(/C=C2\CCCc3c2nc2ccccc2c3C(=O)O)cc(Cl)c1O` as the compound, how does the max response read?
A: Its max response is 4.53% (inactive).

Q: Which max response does the source give for `CCOC(=O)c1c(N=CN(C)C)c(C#N)c2n1CCCC2` here?
A: Its max response is -4.22% (inactive).

Q: Which max response does the source give for `CC1(C(=O)N/N=C/c2cc3c(cc2Br)OCO3)CC1(Br)Br` (stereo not drawn) here?
A: Its max response is 4.29% (inactive).

Q: With `Cc1ccc(Oc2cnn(-c3ccccc3)c(=O)c2Br)cc1` as the compound, how does the max response read?
A: The max response was 12.3% (inactive).

Q: With `Cc1cc(C)cc(NC(=O)CCN2C(=O)c3ccccc3C2=O)c1` as the compound, how does the max response read?
A: Its max response is 7.24% (inactive).

Q: With `O=C1C[C@@H](c2ccc3ccccc3c2)N1S(=O)(=O)c1ccccc1[N+](=O)[O-]` as the compound, how does the max response read?
A: Its max response is -1.77% (inactive).

Q: For `CN(c1ccccc1)S(=O)(=O)c1cc(C(=O)Nc2nc3ccccc3[nH]2)ccc1Cl`, which max response is on record?
A: Its max response is 16.5% (active).

Q: For `CSc1cccc(NC(=S)N(C(C)C)C(C)c2ccccn2)c1` (stereo not drawn), which max response is on record?
A: Its max response is 9.01% (inactive).

Q: Which max response does the source give for `COc1ccc(F)cc1C(=O)C1CCCN(C(=O)CCc2ccccn2)C1` (stereo not drawn) here?
A: The max response was 7.94% (inactive).

Q: With `Cc1ccc2c(c1)N(C(=O)CCC(=O)NCc1cccnc1)CCO2` as the compound, how does the max response read?
A: The max response was -2.33% (inactive).

Q: With `COCCN(Cc1cc2cc3c(cc2nc1Cl)OCO3)C(=O)c1cccc(C)c1` as the compound, how does the max response read?
A: Its max response is 5.64% (inactive).

Q: With `COc1ccccc1N1CCN(/N=C\C(Br)=C\c2ccccc2)CC1` as the compound, how does the max response read?
A: Its max response is 21.4% (inactive).

Q: Which max response does the source give for `O=C(NCCCn1ccnc1)Nc1ccc(Cl)cc1Cl` here?
A: Its max response is -6.88% (inactive).

Q: Which max response does the source give for `Cc1onc(-c2ccccc2)c1C(=O)Nc1ccccc1C#N` here?
A: Its max response is 3.86% (inactive).

Q: With `Cc1ccc(-c2noc(C3CCCN(C(=O)c4cccc(Cl)c4)C3)n2)o1` (stereo not drawn) as the compound, how does the max response read?
A: Its max response is 47.3% (active).

Q: Which max response does the source give for `Cc1cc(NC(=O)Nc2c[nH]c(=O)[nH]c2=O)ccc1Br` here?
A: Its max response is 9% (inactive).

Q: For `CCCOC(=O)c1c(NC(=O)c2cnn3c2NC(c2ccccc2)CC3C(F)(F)F)sc2c1CCCC2` (stereo not drawn), which max response is on record?
A: Its max response is -8.8% (inactive).

Q: For `CC(C)(C)NC(=O)c1ccc(Cn2cc(C(F)(F)F)ccc2=O)cc1`, which max response is on record?
A: Its max response is -2.26% (inactive).

Q: With `O=C(Nc1ccc(Br)cc1)c1cccc(NC(=O)C2C3CC4OC(=O)C2C4C3)c1` (stereo not drawn) as the compound, how does the max response read?
A: The max response was 14% (inactive).

Q: For `CCOc1cc(C(C(=O)NCC2CCCO2)N(C(=O)Cn2nnc3ccccc32)c2cccc(OC)c2)ccc1O` (stereo not drawn), which max response is on record?
A: Its max response is -2.76% (inactive).

Q: For `CC(C)(C)C(=O)NC1CC2CCCC(C1)N2C(=O)Nc1ccccc1F` (stereo not drawn), which max response is on record?
A: Its max response is -1.8% (inactive).

Q: For `CC(=O)Nc1ccc(NC(=O)C2CCCN(S(=O)(=O)c3ccc(Cl)cc3)C2)cc1` (stereo not drawn), which max response is on record?
A: The max response was -5.06% (inactive).

Q: Which max response does the source give for `O=C(O)C1CCCN1C1=NS(=O)(=O)c2ccccc21` (stereo not drawn) here?
A: The max response was -4.57% (inactive).

Q: Which max response does the source give for `Cc1nc2ccc(NC(=S)N3CCC(C)CC3)cc2nc1C` here?
A: Its max response is 29.7% (active).

Q: With `CNC(=O)C(NC(=O)c1ccccc1)=C(C)C` as the compound, how does the max response read?
A: The max response was 3.38% (inactive).
